Molecules are shown by their SMILES. Active and inactive are the calls of the source. Entries that show only a call come without a potency. The call rests on the fitted dose curve; in most records, active means well fitted activation curve with a large enough effect in the repeat runs; inconclusive means weak or mixed curves; inactive means flat fitted curve, though single readings scatter.

This assay in a line: A CellTox Green Cytotoxicity Assay to monitor cytotoxicity in HEK293 cells - 0 hour (AID 1224869). Further: nearly all actives have a fitted effect of over 50% in size. Particulars: CellTox Green fluorescence; series mostly up to 76.8 µM. In a few lines:
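Tox21 screen in HEK293: membrane-impermeant cyanine dye fluoresces on binding dead-cell DNA; compound pinned 5 h post-seeding, plates held at 37 C, signal read repeatedly through 40 h.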
Regarding `CC(C)CC(O)CC(C)C`, the Potency result was “inactive”. For the molecule `C=Cc1ccc(OC(C)=O)cc1`, the Potency result was “inactive”. Take `CC(C)c1ccc(C#N)cc1`: the Potency result is “inactive”. To `CCCCC(CC)COS(=O)(=O)O` (stereo not given) belongs “inactive”; to `Nc1ccn([C@H]2CS[C@@H](CO)O2)c(=O)n1`, “inactive”; to `Cc1ccc(Nc2c(F)cccc2Cl)c(CC(=O)O)c1`, “inactive”. Then `CCCCCCCCCCCCCC(=O)OCC(O)CO` (stereo not given), with “inactive”; and `COc1ccc(/C=C/C(=O)c2ccc(OC)cc2OC)cc1`, with “inactive”; and `O=C(O)c1ccc(O)cc1O`, with “inactive”.

As for `CCOC(=O)c1ccc(NC(=O)CN2CCCCC2)cc1`, the Potency entry is “inactive”. Regarding `ClC1=C(Cl)C1(Cl)Cl`, the Potency result is “inactive”. For the molecule `CC(C)(C)CCCCCCOC(=O)c1ccccc1C(=O)OCCCCCCC(C)(C)C`, the Potency result was “inactive”. To `O=C(NS(=O)(=O)/C=C/c1ccccc1)c1ccc(F)cc1Cl` belongs “inactive”. To `CS(=O)(=O)c1ccc([C@@H](C[C@H]2CCC(=O)C2)C(=O)Nc2cnccn2)cc1Cl` belongs “inactive”; to `O=[N+]([O-])c1ccc2ncccc2c1`, “inactive”.

The record behind these values is PubChem BioAssay (Tox21).
